Screening results (PubChem)
mHTT-CaM PPI inh: mHTT-calmodulin interaction abrogation; P42858; AlphaScreen His-mHTT/GST-CaM binding, luminescence; inhibition, % at 15 µM; actives 3.6% (n = 190,000)
Pf apPOL block: Pf-apPOL DNA polymerase inhibition; inhibition, % at 10 µM; actives 0.25% (n = 210,000); Recombinant Pf-apPOL, molecular beacon fluorescence, 1.5 h
Numbers stand for hits; – = inactive; · = no result given; ! = repeats disagree. In the library only some 3.6% were active in any assay of this set; here they are far more common. No stated cut-off is given here; in the data, active means inhibition above about 50%; inactive means the rest.

SMILES	mHTT-CaM PPI inh	Pf apPOL block
O=C1c2ccccc2C(=O)c2c1oc1c3c(ccc21)OCN(C1CCCCC1)C3	84	–
CC1CCC(C(=O)NC(C(=O)Nc2ccc(F)c(Cl)c2)C(C)C)CC1 (stereo not drawn)	–	–
CCCc1c(C(=O)N2CCN(C(C)=O)CC2)cnn1-c1ccccc1	–	–
COc1ccc(NC(=O)N2CCc3c(c4ccccc4n3C)C2)cc1	51	–
COc1ccc2c(c1)CC(CNC(=O)c1cc3ccccc3s1)O2 (stereo not drawn)	–	–
O=C(c1ccc(S(=O)(=O)N2CCCCC2)cc1)N1CCCCC1	–	–
COc1cc(CNC2CCCCCC2)c([N+](=O)[O-])cc1OC	–	–
O=C(OCc1cn([C@H]2C[C@H](c3ccccc3)N(CC3CCCCC3)C[C@@H]2O)nn1)c1ccccc1	–	–
Cc1ccc(NC(=O)Nc2nnc3ccccn23)cc1F	–	–
O=C(c1cn2c(n1)COCC2)N1CCCCC1	–	–
COc1ccc(N=Cc2cc([N+](=O)[O-])ccc2O)cc1	–	–
COc1ccc(S(=O)(=O)Nc2ccc(Nc3ccccc3)cc2)cc1	89	–
Cc1cc(C)c(NC(=O)c2cccnc2)c(Cl)c1	–	–
COc1ccc(NS(=O)(=O)c2ccc(NS(=O)(=O)c3ccc(OC)cc3)cc2)cc1	–	–
O=C(Nc1ccc(I)cc1Cl)c1ncn[nH]1	96	–
CC(Nc1c2ccccc2nc2ccccc12)C(=O)NC(CC(N)=O)C(=O)O (stereo not drawn)	–	–
COc1ccc(N2C(=O)C(O)=CC2(OC)c2ccccc2)cc1 (stereo not drawn)	67	–
N#CC1=C(N)SC(N)=C(C#N)C1c1ccc(Cl)c([N+](=O)[O-])c1	77	–
CCn1ccc2c(ccn2CC(=O)Nc2cccc(C(F)(F)F)c2)c1=O	–	–
CCCC(=O)N1CCCC(C)(C(=O)NCc2ccccc2)C1 (stereo not drawn)	–	–
OCCn1c(-c2ccc(I)cc2)csc1=Nc1cccc(Cl)c1	80.0	–
COc1ccc(-c2cc3nc4c(c(=O)n3[nH]2)CNCC4)cc1	–	–
CC1CCc2cc(F)cc3c(O)c(C(=O)NCCCN4CCOCC4)c(=O)n1c23 (stereo not drawn)	–	–
Cc1nn(-c2ccc(C(=O)NCCCN3CCCC3=O)cc2)c2c1C(=O)CC(C)(C)C2	–	–
CCc1cc(C(=O)Cn2cnc3ccccc32)c(O)cc1O	–	–
SMILES	mHTT-CaM PPI inh	Pf apPOL block
CC(C)c1ccc(S(=O)(=O)N2CCC(n3c(-c4ccoc4)nc4cccnc43)C2)cc1 (stereo not drawn)	–	–
O=C1C2=C(Nc3ccccc3SC2c2ccccc2[N+](=O)[O-])c2ccccc21 (stereo not drawn)	53	–
COCCNC(=O)c1c[nH]c2ccc(S(=O)(=O)N(C)c3ccc(Cl)cc3)cc2c1=O	50.0	–
CC(=O)Nc1c(N2CCCC2)ccc2nsnc12	–	–
O=C1CSC(c2cn(-c3ccccc3)nc2-c2ccccc2)N1Cc1ccco1 (stereo not drawn)	59.0	–
Oc1ccc(COCc2ccccc2)c2cccnc12	99.0	–
Cc1nn(C(=O)c2ccncc2)c(C)c1Sc1ccccc1[N+](=O)[O-]	–	–
O=C(CN1CCCC1)N1N=C(c2cccc(F)c2)CC1c1ccc2c(c1)OCO2 (stereo not drawn)	98	–
c1ccn2cc(C34CC5CC(CC(C5)C3)C4)cc2c1	–	–
CC(C)CN1CCN(C(=O)c2ccc(-c3ccsc3)nc2)CC1	–	–
CCNc1cc(N2CCCC(CCC(=O)Nc3cc(C)ccc3OC)C2)ncn1 (stereo not drawn)	55	–
Cc1ccc(=O)n(Cc2ccc(Cl)c(Cl)c2)n1	·	–
O=C(NCC(O)C1CCCCC1)c1ccco1 (stereo not drawn)	–	–
Cc1nc2c(C(=O)NCCc3ccccc3)c[nH]n2c(=O)c1Cc1ccc(Cl)cc1	68	–
CCOc1ccc(C(=O)Nc2cccc(Cl)c2)cc1[N+](=O)[O-]	–	–
O=C(c1ccc2c(c1)OCO2)N1CCC(Nc2cccnc2)C1 (stereo not drawn)	–	–
COc1ccc2nc(C)cc(Nc3cccc(Cl)c3)c2c1	–	–
COc1ccc(CNC(=O)c2ncn[nH]2)cc1	87	–
O=C1CN(C(=O)CCC2CCCC2)C(c2ccc(F)cc2)c2cc(F)ccc2N1 (stereo not drawn)	–	–
O=C(Nc1cc(-c2ccccn2)no1)c1ccccn1	100.0	–
CCc1ccccc1NC(=O)C(=O)NCc1ccc(OC)cc1	–	–
N#CC1=C(N)Oc2n[nH]c(-c3ccccn3)c2C1c1ccc(O)cc1 (stereo not drawn)	80.0	–
O=C1c2cccc(N3CCOCC3)c2C(=O)c2cccc(Cl)c21	84	–
COC(=O)C(Cc1ccccc1)NC(=O)N1CCCn2nc(-c3cccs3)cc2C1 (stereo not drawn)	–	–
CCn1cc(-c2nc(C(=O)Nc3ccccc3C)cs2)c2cccnc21	–	–
SMILES	mHTT-CaM PPI inh	Pf apPOL block
COc1ccc(CN=Cc2[nH]c3ccc(Br)c(Cl)c3c2O)cc1	69.0	–
O=C(c1ccc(F)cc1)N1CCC(COc2ccccc2C(=O)N2CCOCC2)CC1	–	–
CC(C)CC(=O)NCC#CCOc1ccc2c(c1)OCO2	–	–
CCOc1ccc(OCC)c(NS(=O)(=O)c2ccc3c(c2)CC(C)N3C(=O)CC)c1 (stereo not drawn)	–	–
O=C(C1CC1c1ccccc1)N1CCN(c2ccccc2F)CC1 (stereo not drawn)	–	–
CCCCCSc1nnc2c(n1)OC(c1cccnc1)Nc1ccccc1-2 (stereo not drawn)	–	–
N#CC1=C(N)Oc2n[nH]c(-c3ccc4c(c3)OCO4)c2C1c1ccc2c(c1)OCO2 (stereo not drawn)	–	–
CC(C)c1ccc(N2CCN(C(=O)c3ccc(F)cc3)C(C)C2=O)cc1 (stereo not drawn)	–	–
COc1ccc(CC(=O)Nc2nnc(C3CC(=O)N(c4ccccc4)C3)o2)cc1 (stereo not drawn)	92.5	–
CSCCC(C(O)=C(C#N)c1nc2ccccc2[nH]1)N1C(=O)c2ccccc2C1=O (stereo not drawn)	67	–
CC(C)C(NC(=O)C1CCN(c2ccc(N3CCCCC3)nn2)CC1)c1cccs1 (stereo not drawn)	–	–
Cc1ccc(-n2c(O)cnc2Nc2nc(C)cc(C)n2)cc1	–	–
CCN1c2cc(C)ccc2-n2cccc2C12CCN(C(=O)NCc1ccco1)CC2	84.3	–
Cc1nc2ccccc2c(=O)n1Cc1cccnc1	–	–
Cn1ccc2c(N3CCCC3)cc3c(c21)C1CCC3C1 (stereo not drawn)	–	–
Cc1ccc(NC(=O)Cn2[nH]c3c(cnc4ccc(Cl)cc43)c2=O)cc1	–	–
COc1ccc(C(=O)CSc2nc(N)cc(=O)[nH]2)cc1	–	–
c1ccc(-n2ncc3c(N4CCCc5ccccc54)nnnc32)cc1	–	–
O=C(c1ccccc1Cl)N1CCC(CCOc2ccncc2)CC1	–	–
C[C@@]12CCC=C[C@H]1[C@H](c1ccc(F)c(Br)c1)N(Cc1ccccc1)C2=O	100	–
Cc1cc(C)n(-c2nc3c(c(=O)[nH]c(=O)n3C)n2CC(O)COc2ccccc2Cl)n1 (stereo not drawn)	100	–
COc1ccc(C2Oc3ccc(Cl)cc3C3CC(c4ccco4)=NN32)cc1 (stereo not drawn)	–	–
